Compound activity from PubChem BioAssay.
Sampled rows, rich in hits. Any-hit rate of the full collection: about 8%.
HT1080NT lethal – kills 2HG-producing HT-1080-NT fibrosarcoma cells; HT-1080-NT fibrosarcoma viability, CellTiter-Glo ATP luminescence, 48 h; Potency, µM (doses to about 46.1 µM), hits mostly cytotoxic; 360,000 compounds, 1.6% hits; AID 686970;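 also: NT is the 2HG producing partner of a matched IDH1 knockdown line; nearly all actives have a fitted effect of over 55% in size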
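A 48-hour cytotoxicity screen used HT-1080-NT cells plated 2 hours before compound delivery. ATP-based CellTiter-Glo luminescence measured viability, normalized to DMSO and no-cell controls.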
HT1080 IDH1KD tx – toxicity to HT-1080 IDH1 knockdown cells (counter line) | HT-1080 IDH1 knockdown viability, ATP luminescence, 48 h | Potency, µM (top dose mostly 46.1 µM), hits mostly cytotoxic | 360,000 compounds, 2% hits | AID 686971
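% activity derives from luminescence (CellTiter-Glo), normalised to DMSO and no-cell wells. HT-1080-IDH1KD cells, 750/well, had 48 h compound exposure at 37 °C.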
MCF10A rereplic – DNA re-replication induction in MCF 10a cells | Potency, µM (titrated, usually from 46.1 µM), hits mostly activators | AID 624296 | 350,000 compounds, 2.9% hits | MCF 10A DNA re-replication, Hoechst nuclear intensity, 48 h; also: nearly all actives have a fitted effect of over 50% in size
KB-V1 cytotox – kills drug-selected multidrug resistant KB-V1 cells. KB-V1 MDR cells viability, CellTiter-Glo, 72 h. Potency, µM (series often up to 46.1 µM), most hits filed as cytotoxic. 400,000 compounds, 3.4% hits. AID 1347076; also: nearly all actives have a fitted effect of over 60% in size
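In this primary screen, KB-V1 cells overexpressing P-gp are incubated with library compounds (lowest to highest concentration) for 72 h at 37 degrees C before a luminescent ATP viability read.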
KB-3-1 tox – kills parental KB-3-1 adenocarcinoma cells; Potency, µM (titrated, usually from 46.1 µM), usual class: cytotoxic; KB-3-1 viability, CellTiter-Glo ATP luminescence, 72 h; 400,000 compounds, 1.4% hits; also: nearly all actives have a fitted effect of over 60% in size
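Viability of parental KB-3-1 cells, measured by CellTiter-Glo luminescence, followed a 72 h incubation at 37 °C with pinned compounds in phenol-red-free DMEM containing 10% FBS.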
SW480 rereplic – induces DNA re-replication in SW480 colon adenocarcinoma cells; Potency, µM (highest dose often 46.1 µM), most hits filed as activators; SW480 DNA re-replication, Hoechst DNA content imaging, 48 h; 340,000 compounds, 1.8% hits; also: nearly all actives have a fitted effect of over 55% in size
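First, 250 cells per well were seeded. Next, compound or vehicle (23 nL) was pinned in, plates sat 48 hr at 37 C. Finally Hoechst was added for 40 min before fluorescence scanning.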
Numbers stand for hits; ! = not confirmed by another sample; [ ] = another dose, or the depositor's remark. Calls follow the shape of the dose curve; as a rule, active = well fitted curve in the direction sought with a large enough effect; inconclusive = small, poorly fitted or top-dose-only effect, or another doubt; inactive = no such curve, though single readings can be large; an effect the other way counts as inactive or inconclusive.

For Cc1nn(C(C)(C)C)c(OC(=O)c2ccc3c(c2)OCO3)c1Sc1ccccc1 the results were HT1080NT lethal inactive, HT1080 IDH1KD tx inconclusive, MCF10A rereplic inactive, KB-V1 cytotox inactive, KB-3-1 tox inactive and SW480 rereplic inactive.
`Oc1cc(NCCN2CCOCC2)cc2cccnc12` gave MCF10A rereplic inconclusive, KB-V1 cytotox inactive, KB-3-1 tox 15µM and SW480 rereplic inconclusive.
`COc1ccc(C2CC(c3ccccc3)=NN2S(=O)(=O)c2ccccc2)cc1` (centres undefined) gave HT1080NT lethal inactive, HT1080 IDH1KD tx inactive, MCF10A rereplic inactive, KB-V1 cytotox inactive, KB-3-1 tox inactive and SW480 rereplic inconclusive.
Screening CCN(CC)CCSc1nnc(Nc2ccccc2)n1-c1ccccc1 returned HT1080NT lethal inactive, HT1080 IDH1KD tx inactive, MCF10A rereplic inactive, KB-V1 cytotox inconclusive, KB-3-1 tox inactive and SW480 rereplic inactive.
`Cc1ccc(SC(C)C(=O)Nc2ccccc2-c2ccccc2)cc1` (centres undefined) gave HT1080NT lethal inactive, HT1080 IDH1KD tx inactive, MCF10A rereplic inactive, KB-V1 cytotox 21µM, KB-3-1 tox inactive and SW480 rereplic inconclusive.
For NC(=NCCc1ccccc1)NS(=O)(=O)c1ccc2ccccc2c1 the results were HT1080NT lethal inactive, HT1080 IDH1KD tx inactive, MCF10A rereplic inactive, KB-V1 cytotox inactive, KB-3-1 tox inactive and SW480 rereplic inactive.
For COc1ccc(C2=Nn3c(nnc3-c3ccccc3OC)SC2)cc1OC the results were HT1080NT lethal 0.46µM, HT1080 IDH1KD tx inconclusive, MCF10A rereplic 0.37µM, KB-V1 cytotox 1.2µM!, KB-3-1 tox 0.013µM and SW480 rereplic 0.37µM.
O=C(COC(=O)/C(=C/c1cccs1)c1cccs1)NC(c1ccccc1)c1ccccc1 was read as HT1080NT lethal inactive, HT1080 IDH1KD tx inactive, MCF10A rereplic inactive, KB-V1 cytotox 8.2µM, KB-3-1 tox inactive and SW480 rereplic inactive.
Screening O=C(O)c1ccccc1NS(=O)(=O)c1cccc(C(F)(F)F)c1 returned HT1080NT lethal inactive, HT1080 IDH1KD tx inactive, MCF10A rereplic inactive, KB-V1 cytotox inactive, KB-3-1 tox inactive and SW480 rereplic inactive.
For COc1ccc(CCNCc2ccc(-c3ccccc3)cc2)cc1OC the results were HT1080NT lethal 23.1µM, HT1080 IDH1KD tx 23.1µM, MCF10A rereplic 23.1µM, KB-V1 cytotox inconclusive, KB-3-1 tox inactive and SW480 rereplic inconclusive.
Screening O=C1c2cccc(OCC(=O)N3CCCc4ccccc43)c2CCN1Cc1ccccc1 returned HT1080NT lethal inactive, HT1080 IDH1KD tx inactive, MCF10A rereplic inactive, KB-V1 cytotox inactive, KB-3-1 tox inactive and SW480 rereplic inactive.
`COc1ccccc1N1CCN(C(=O)c2sc3ncnc(N4CCN(c5ccccn5)CC4)c3c2C)CC1` gave HT1080NT lethal 15µM, HT1080 IDH1KD tx 29µM, MCF10A rereplic 18µM, KB-V1 cytotox 23µM, KB-3-1 tox inconclusive and SW480 rereplic inactive.
`O=C(CC1CCCCC1)Nc1ccccc1-c1ccccc1` gave HT1080NT lethal inactive, HT1080 IDH1KD tx inactive, MCF10A rereplic inconclusive, KB-V1 cytotox inactive, KB-3-1 tox inactive and SW480 rereplic inactive.
`CC(C)CCNc1c(-c2cccs2)nc2ccccn12` gave HT1080NT lethal inactive, HT1080 IDH1KD tx inactive, MCF10A rereplic inactive, KB-V1 cytotox inactive, KB-3-1 tox inactive and SW480 rereplic inconclusive.
C#CCNC(=O)C[C@@H]1C[C@@]2(C(=O)OCC)CCC=C2N(CCC2=CCCCC2)C1=O was read as HT1080NT lethal inactive, HT1080 IDH1KD tx inactive, KB-V1 cytotox inactive and KB-3-1 tox inactive.
For Cc1nn(-c2ccccc2)c(C)c1/C=N/NC(=O)c1cc(C2CC2)[nH]n1 the results were HT1080NT lethal inactive, HT1080 IDH1KD tx inactive, MCF10A rereplic inactive, KB-V1 cytotox inactive, KB-3-1 tox inactive and SW480 rereplic inactive.
`O=C(CCC(=O)N(CC(=O)NC1CCCCC1)Cc1ccccc1)Nc1nccs1` gave HT1080NT lethal inactive, HT1080 IDH1KD tx inactive, MCF10A rereplic inactive, KB-V1 cytotox inconclusive, KB-3-1 tox inactive and SW480 rereplic inactive.
